High-throughput results deposited in PubChem by National Center for Advancing Translational Sciences (NCATS).
Hits are enriched below; roughly 4.6% of the tested compounds scored in any of these assays.
TRHR agonist = TRH receptor (human) agonism. TRHR cells, calcium flux fluo-8, FDSS agonist mode. activation, % at 2 µM. 360,000 tested, 0.18% active. AID 493084; note: 0% is about no effect
Target sequence (P34981 whole entry, looked up): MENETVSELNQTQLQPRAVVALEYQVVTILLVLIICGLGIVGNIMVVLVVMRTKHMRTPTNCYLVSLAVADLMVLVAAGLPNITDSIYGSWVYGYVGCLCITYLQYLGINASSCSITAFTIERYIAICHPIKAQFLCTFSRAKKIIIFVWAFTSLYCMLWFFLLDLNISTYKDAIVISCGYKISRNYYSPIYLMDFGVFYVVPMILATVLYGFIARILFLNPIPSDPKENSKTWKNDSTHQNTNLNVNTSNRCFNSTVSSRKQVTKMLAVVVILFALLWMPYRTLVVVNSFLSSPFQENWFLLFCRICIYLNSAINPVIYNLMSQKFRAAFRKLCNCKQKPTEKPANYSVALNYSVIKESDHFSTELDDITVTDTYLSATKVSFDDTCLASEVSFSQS
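Agonist-mode FDSS calcium read (Ex 480/Em 530, 1 s cycles) in 1536-well TRHR cells with fluo-8 dye, after 10-cycle baseline and 23 nL compound addition; TRH at EC20 (10 nM final) added afterwards for the enhancer phase.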
D1 antag = antagonists of human D1 dopamine receptor; HEK293 TREx D1 cells, calcium flux, dopamine EC80; active compounds read low; 360,000 tested, 3.2% active; activity change, negative = inhibition, % at 10 µM; P21728; in the data active = activity change below about -30%; note: % is set by controls: 0 for no effect and ±100 for the full control effect
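Antagonism measured as reduced calcium response to an EC80 dopamine addition following 180 s compound pre-read; cells were inducible HEK293 Trex D1 plated overnight at 30 C, read kinetically at 1 cycle/sec.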
D1 PAM = enhances dopamine response at the human D1 receptor; P21728; HEK293 TREx D1 cells, calcium flux, dopamine EC20 potentiation; potentiation, % at 10 µM; 360,000 tested, 0.036% active; in the data active = potentiation above about 30%; note: 0% is about no effect
TRHR enhancer = allosteric enhancers of human TRH receptor; P34981; TRHR cells, fluo-8 calcium fluorescence, EC20 TRH enhancement; 360,000 tested, 0.66% active; enhancement, % at 2 µM; in the data active = enhancement above about 30%; note: 0% is about no effect
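Enhancer read-out: after compound pinning and an initial kinetic agonist-mode read, an EC20 of TRH (10 nM final) was injected and fluo-8 calcium signal (Ex 480/Em 530) followed at 1 s/cycle for 100 cycles in TRHR-expressing cells.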
D1 ag = human D1 receptor agonism. P21728. HEK293 T-REx D1 cells, calcium flux, agonist mode. activation, % at 2 µM. 360,000 tested, 1% active. AID 504660; note: 0% is about no effect
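Tetracycline-induced HEK293 TREx D1 cells, force-coupled to calcium signalling, were dye-loaded with a no-wash calcium kit. Compound was pin-added after a 10 s baseline. Fluorescence was read kinetically at 1 cycle/s for 180 s, with calcium rises flagged as agonism.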
* marks the source's active call; other numbers are inactive results; . = no result shown; ! = repeats disagree. Cut-off read from the data, not from the text of the source, unless noted: active = activation above about 30%; inactive = the rest.

SMILES | TRHR agonist | D1 antag | D1 PAM | TRHR enhancer | D1 ag
Cc1sc(-c2cc3c([nH]c2=O)CC(c2ccccc2)CC3=O)nc1-c1ccc(Cl)cc1 (configuration not stated) | 0.6 | 1.0 | 1.1 | 8.4 | 0.3
CC(C)OCCCn1c(=O)c2ccccc2n2c(-c3ccc(F)cc3)nnc12 | -1.1 | -5.8 | -2.4 | 11.9 | 9.8
CCC(=O)N1CCc2cc(S(=O)(=O)NCCC(=O)Nc3cc(C)ccc3OC)ccc21 | -0.3 | 2.1 | -0.2 | -0.1 | -0.1
Nc1ccc(NC(=S)Nc2ccccc2)cc1 | 0.4 | -56.9* | -1.4 | -4.3 | -1.8
Cc1cc(C)n(CC(O)COc2ccc(C(C)C)c(C)c2)n1 (configuration not stated) | -2.9 | 10.7 | 3.2 | 33.7* | 4.9
C=CCSc1nnc(-c2cc3c(-c4ccccc4)nn(C)c3s2)n1C | -0.3 | -45.5* | -1.4 | 2.5 | 2.1
CCc1nn(CC(=O)NCCCN2CCOCC2)c(=O)c2cc3cc(F)ccc3n12 | -0.2 | -73.7* | -12.5 | -2.2 | -0.4
NS(=O)(=O)c1ccc(CCNC(=O)C(=O)c2cn(CC(=O)N3CCOCC3)c3ccccc23)cc1 | 0.3 | -4.7 | 2.8 | 34.4* | 0.6
CCCn1c(=O)c(C(=O)NNC(=O)Cc2ccccc2)c(O)c2ccccc21 | -0.2 | -4.9 | -5.7 | 33.2* | 5.6
NC(=O)c1ccc[n+](CC(=O)c2ccccc2)c1 | 0.3 | 0.4 | 3.2 | -0.3 | 2.0
COc1ccc(C(=O)c2ccc(OC)cc2OC)cc1 | -0.1 | -48.5* | -1.1 | -3.1 | 0.4
CCOC(=O)c1cc2c(ccn2C)n1CC(=O)N1CCN(c2ccc(F)cc2)CC1 | -0.4 | 12.8 | 5.7 | 1.0 | -0.4
Cn1c(SCc2ccccc2)nnc1-c1ccc(O)cc1 | 0.5 | 4.7 | -3.5 | 4.8 | 8.8
N#Cc1c[nH]n2c(NC3CCCC3)c(-c3cccc(Br)c3)nc12 | -0.3 | 4.5 | -1.8 | -8.2 | 3.7
O=[N+]([O-])c1ccc(/C=C/C2=NN(c3ccccc3)C(c3ccco3)C2)cc1 (configuration not stated) | -0.3 | -67.6* | -1.4 | -3.3 | 212.8*
CCCNC(=O)c1nnsc1S(=O)(=O)c1ccc(Cl)cc1 | 11.6 | -38.8* | -7.1 | -10.9 | -0.1
CCOC(=O)c1cc(-c2ccccc2)n(CC(=O)O)c1C | -1.1 | -9.4 | 0.7 | 5.2 | 1.5
COC(=O)CN(C(=O)CSc1nnc(-c2cccc(OC)c2)o1)c1ccc(OC)cc1 | -0.1 | 0.4 | 2.6 | 5.5 | 2.8
CCc1ccc(-c2nc(CN3CCC(C(=O)NCCN(CC)c4ccccc4)CC3)c(C)o2)cc1 | 0.2 | -22.5 | -8.6 | 5.7 | 32.2*
COc1ccc(CNCc2ccc3c(c2)n(C)c(=O)n3C)cc1 | 0.6 | 3.3 | 0.0 | 2.4 | 3.5
O=[S+]([O-])(c1ccc2ncsc2c1)N1CCN([S+](=O)([O-])c2c(F)cccc2F)CC1 | 0.8 | -28.1 | 1.9 | -0.7 | -1.2
CNC(=O)NC(=O)C(NC1CCCc2ccccc21)c1ccccc1 (configuration not stated) | -1.2 | -33.4* | 11.4 | 6.2 | -0.6
Cc1cccc(CN2C(=O)c3ccccc3S(=O)(=O)c3ccc(C(=O)OCC4CCCO4)cc32)c1 (configuration not stated) | 0.7 | -5.7 | -2.0 | -5.1 | 5.6
O=C(O)CCc1ccc(-c2ccccc2)n1CC(=O)Nc1cccc(C(F)(F)F)c1 | 0.3 | -65.3* | -8.9 | 9.2 | 1.0
COc1ccc(C2NC(=O)C(C#N)=C(S)N2c2cccc(C)c2)cc1OC (configuration not stated) | -0.7 | -61.4* | -3.9 | 7.9 | 1.1
N=C(N)SCc1ccc(Cl)cc1Cl | -2.6 | 6.1 | 1.9 | 1.1 | 33.8*
COc1ccc(C(=O)Nc2ncc(C)s2)cc1S(=O)(=O)N1CCOCC1 | 2.0 | 12.1 | -4.2 | 31.6* | 0.3
COc1ccc(NC(=S)NCc2cccnc2)cc1OC | 0.4 | 5.6 | -2.7 | 1.8 | 0.3
CCN(CCO)Cc1csc2ccccc12 | 0.2 | -38.1* | -1.6 | -0.5 | 4.9
O=C(O)CCCC(=O)N1CCN(c2ncccn2)CC1 | 0.4 | -36.0* | -9.7 | -2.1 | 2.2
